Screens deposited in PubChem BioAssay by National Center for Advancing Translational Sciences (NCATS).
Sampled rows, rich in hits. Any-hit rate of the full collection: about 7.4%.
FLuc modulator: qHTS profiling assay for firefly luciferase inhibitor/activator using purifed enzyme and Km concentrations of substrates (counterscreen for miR-21 project) | Luciferin 4-monooxygenase (Photinus pyralis), P08659 | purified FLuc, Km substrates, luminescence inhibition | Potency, µM (doses to about 57.5 µM), most hits filed as inhibitors | 360,000 tested, 6.9% active; further: nearly all actives have a fitted effect of over 55% in size
Target sequence (P08659 whole entry, looked up): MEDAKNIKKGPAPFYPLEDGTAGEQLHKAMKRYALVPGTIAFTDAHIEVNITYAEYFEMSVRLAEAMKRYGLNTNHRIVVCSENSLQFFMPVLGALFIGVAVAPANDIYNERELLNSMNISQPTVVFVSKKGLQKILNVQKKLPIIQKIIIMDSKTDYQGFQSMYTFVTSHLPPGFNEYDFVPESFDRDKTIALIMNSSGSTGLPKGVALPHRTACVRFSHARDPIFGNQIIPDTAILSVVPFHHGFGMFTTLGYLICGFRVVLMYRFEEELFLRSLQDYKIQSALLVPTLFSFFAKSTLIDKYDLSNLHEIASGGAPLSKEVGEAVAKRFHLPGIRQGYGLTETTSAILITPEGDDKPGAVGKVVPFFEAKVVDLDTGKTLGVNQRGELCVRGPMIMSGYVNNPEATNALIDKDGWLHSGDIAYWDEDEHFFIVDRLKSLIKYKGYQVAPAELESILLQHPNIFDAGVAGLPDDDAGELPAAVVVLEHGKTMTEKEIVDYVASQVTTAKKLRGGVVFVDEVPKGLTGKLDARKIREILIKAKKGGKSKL
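Biochemical qHTS of compounds, final roughly 60 µM downward over six points, against 10 nM purified firefly luciferase using Km concentrations of substrates (10 uM D-luciferin, 10 uM ATP) in Tris acetate pH 7.5 buffer; luminescence output.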
NPC1 prom act: qHTS Assay for NPC1 Promoter Activators; Potency, µM (doses to about 9.22 µM), most hits filed as activators; 320,000 tested, 2.4% active; Huh7 NPC1 promoter luciferase reporter, 24 h; further: nearly all actives have a fitted effect of over 60% in size
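Huh7 reporter cells (NPC1 promoter driving luciferase) are dosed with compound for 24 h at 37 °C, 5% CO2; luciferase detection reagent is then added and luminescence measured after 10 min at ambient temperature.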
KinaseGlo FLuc: Counterscreen for Luciferase (Kinase-Glo TM) Inhibition. Kinase-Glo luciferase, ATP luminescence, 8 min. Luciferin 4-monooxygenase (Photuris pensylvanica), Q27757. AID 1379, 2008. 200,000 tested, 0.28% active. Potency, µM (titrated, usually from 38.3 µM), actives largely listed as inhibitors; further: nearly all actives have a fitted effect of over 60% in size
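Inhibition of Kinase-Glo luciferase light generation was assessed at 10 uM ATP in pH 7.2 imidazole buffer, with luminescence measured after eight minutes at ambient temperature.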
SMN2 splice up: qHTS Assay for Enhancers of SMN2 Splice Variant Expression; 210,000 tested, 2.8% active; Potency, µM (top dose mostly 46.1 µM), usual class: activators; HEK293 SMN2-luciferase splicing reporter, luminescence, 30-36 h; further: nearly all actives have a fitted effect of over 55% in size
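HEK293 cells carry an SMN2 […]–luciferase reporter in which exon 7 inclusion puts luciferase in frame. Cells were plated 10-12 h before compound addition, then incubated 30-36 h at 37C. ONE-Glo luminescence was read; sodium butyrate at 4.5 mM final served as control.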
Rab9 promoter act: qHTS Assay for Rab9 Promoter Activators; Huh7 Rab9 promoter-luciferase reporter, luminescence, 24 h; Potency, µM (highest dose often 9.22 µM), actives largely listed as activators; 320,000 tested, 2.8% active; further: nearly all actives have a fitted effect of over 60% in size
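Huh7 cells stably carrying a Rab9 promoter-luciferase reporter, 1500 cells per well in OP-MEM I with 10% FBS, treated with compound 24 hours at 37C. Luciferase activity read by luminescence after 10 minutes with Amplite reagent.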
ELG1 genotoxic: qHTS screen for small molecules that induce genotoxicity in human embryonic kidney (HEK293T) cells expressing luciferase-tagged ELG1; HEK293T ELG1-luciferase reporter, luminescence, 16 h; Potency, µM (doses to about 46 µM), hits mostly activators; 330,000 tested, 1.3% active; AID 504466, 2011; further: nearly all actives have a fitted effect of over 60% in size
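Genotoxic stress is detected as increased luminescence from luciferase-tagged ELG1 in HEK293T cells, measured with ONE-Glo after a 16 hr treatment at 37 °C.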
Hits are given with their value; n = inactive; u = inconclusive; x = no result shown. The call rests on the fitted dose curve; in most records, active means well fitted curve in the direction sought with a large enough effect; inconclusive means small, poorly fitted or top-dose-only effect, or another doubt; inactive means no such curve, though single readings can be large; an effect the other way counts as inactive or inconclusive.

SMILES	FLuc modulator	NPC1 prom act	KinaseGlo FLuc	SMN2 splice up	Rab9 promoter act	ELG1 genotoxic
COc1ccc(OC)c(-c2csc(N(C)C(=O)c3ccco3)n2)c1	u	n	x	x	n	n
Cc1ccc(-c2nc(S(=O)(=O)c3ccc(C)cc3)c(N3CCCCC3)o2)cc1	n	x	x	n	x	x
O=C(CS(=O)(=O)c1cccc2nsnc12)NCc1ccccc1	n	x	x	x	x	x
O=C(NCCc1ccccc1)c1cc2ccccc2oc1=O	u	u	x	x	n	n
COc1ccc(-c2nn(-c3ccccc3)cc2N)cc1	11µM	3.5µM	n	14µM	2.8µM	u
Cc1ccc(C)n1-c1c(C(=O)NCCCN2CCN(c3ccc(F)cc3)CC2)sc2ncccc12	n	x	x	x	x	x
COC(=O)Nc1nc2ccc(C(=O)c3ccccc3)cc2[nH]1	x	x	n	n	x	x
S=C(Nc1ccccc1)Nc1ccc(Cl)cc1Cl	27µM	3.2µM	n	n	u	21µM
O=C(NNC(=O)c1ccc(Cl)cc1Cl)Nc1ccccc1	n	n	n	n	n	n
COc1ccc(/C=c2\s/c(=C\C(=O)C(C)(C)C)[nH]c2=O)cc1O	24µM	n	x	x	n	n
O=C(/C=C/c1ccc2c(c1)OCO2)Nc1nc(-c2ccccc2)cs1	3µM	n	n	n	n	n
COc1cc(OC)c2c(c1)OC(=O)CC2c1ccccc1OC (configuration not stated)	x	x	n	x	x	x
CCN(CC)c1cc(C)c2cc(NC(=O)/C=C/c3ccccc3Cl)ccc2n1	n	x	x	n	x	x
COc1cc(OC)c(OC)cc1/C=N/NC(=O)c1cc(-c2cccn2C)n[nH]1	n	n	n	n	n	n
COC(=O)CSc1nnc(SCc2ccc(OC)cc2)s1	24µM	n	n	n	n	n
O=c1c2c3c(sc2nnn1Cc1ccc(Br)cc1)CCCC3	n	x	x	n	x	x
Cn1ncc(Br)c1C(=O)OCC(=O)Nc1nc(-c2ccccc2)cs1	n	n	n	14µM	n	n
Cc1ccc(C2=NC(=O)/C(=C/c3cc(O)c(O)c(Br)c3)S2)cc1	8.5µM	n	10µM	n	n	n
COc1ccc2cc(CCOC3CCCCO3)ncc2c1 (configuration not stated)	2.7µM	0.32µM	x	x	0.5µM	u
CCOC(=O)c1ccc(NC(=O)c2cc(S(=O)(=O)N3CCOCC3)cn2C)cc1	n	n	x	x	n	n
COc1ccc(NC(=O)c2ccc(NC(=O)c3ccncc3)cc2)cc1	n	n	x	x	n	10µM
Cc1c(C(=O)N(C)C)sc2nc(-c3ccccn3)[nH]c(=O)c12	u	n	n	n	u	u
O=C(Nc1ccc(Oc2ncccn2)cc1)c1ccco1	n	n	n	n	n	n
CCc1ccc(NC(=O)Cn2c(=O)n(CCC(=O)NCCc3ccc(OC)c(OC)c3)c(=O)c3ccccc32)cc1	n	x	x	n	x	x
COc1cc(C(=O)Nc2ccc(S(=O)(=O)Nc3cnc4ccccc4n3)cc2)cc(OC)c1OC	n	n	x	x	n	u
SMILES	FLuc modulator	NPC1 prom act	KinaseGlo FLuc	SMN2 splice up	Rab9 promoter act	ELG1 genotoxic
Cc1cccc(C)c1OCc1cc(C(=O)N2CCCC2c2nonc2C)no1 (configuration not stated)	n	n	x	x	n	n
COc1cc(C(=O)Nc2cccc(NC(=O)c3ccccc3)c2)cc(OC)c1OC	15µM	n	x	x	n	n
C1CCN2CC3CC(CN4CCCC[C@@H]34)C2C1 (some centres not stated)	x	x	n	x	x	x
CCCCc1ccc(-c2ccc(C)cc2O)nc1	0.426µM	0.501µM	n	22.4µM	0.631µM	1.46µM
CCCC(=O)Nc1ccc2oc(-c3cncc(Br)c3)nc2c1	u	1.58µM	n	4.47µM	1.26µM	9.2µM
CC(C)Oc1ccccc1C1Nc2ccccc2C(=O)N1c1ccc2c(c1)OCCO2 (configuration not stated)	13µM	0.79µM	n	7.9µM	1.1µM	u
COc1ccc(O)cc1	x	x	x	n	x	n
O=C(Nc1ccc(OC(F)F)c(Cl)c1)c1cccc(OC(F)F)c1	19µM	n	n	n	n	n
CCOC(=O)NC(=S)Nc1ccc(OC)cc1	n	n	n	n	n	n
Cc1ccc(NC(=O)COC(=O)c2ccccc2Nc2ccccc2)cc1	n	n	n	n	n	n
O=C(OCc1nc2ccccc2s1)c1ccccc1O	8.5µM	n	n	n	n	u
CC(=O)Nc1nc(C2COc3ccccc3O2)cs1 (configuration not stated)	4.8µM	1.3µM	n	4µM	0.56µM	0.65µM
COc1ccc(CNC(=O)c2sc3nc4c(c(C(F)(F)F)c3c2N)CCC4)cc1OC	21µM	n	n	n	n	n
O=C(CCCCCNc1nc(=S)[nH]c2ccccc12)NCc1ccccc1Cl	n	n	n	n	n	n
CCc1ccc(NC(=O)c2cc(=O)c3ccc(C)c(C)c3o2)cc1	n	x	x	n	x	x
O=C(/C=C/c1ccc2c(c1)OCO2)Nc1c(C(=O)O)[nH]c2ccccc12	7.6µM	n	n	n	n	n
COc1cc(/C=C2/SC(=O)NC2=O)ccc1OC(=O)c1ccco1	16.9µM	n	x	x	n	n
O=c1oc(-c2cccc([N+](=O)[O-])c2)nc2ccccc12	u	n	x	x	n	n
O=C(N/N=C\c1cccnc1)c1ccc(Cl)s1	13µM	n	x	x	n	u
O=c1cc(-c2ccccc2O)oc2cc(O)ccc12	x	x	n	25.1µM	x	x
COc1cc(/C=N/NC(=S)NCCc2ccccc2)cc(OC)c1OC	27µM	n	x	x	n	n
COc1ccc(-c2cc(C)no2)cc1S(=O)(=O)Nc1c(C)cc(C)cc1C	n	x	x	x	x	x
O=C(c1cc(-c2ccc(O)cc2)on1)N1CCCCCC1	13.5µM	1.26µM	x	x	2.51µM	u
